Results on 40 molecules are retold here after PubChem BioAssay (EPA / NIEHS).

Broadly, the AC50 is the concentration at which the activity in the assay is half-maximal.

Molecules are shown by their SMILES. Active and inactive are the calls of the source. How the source made its calls: active means hit-call score of the fitted dose curve at least 0.9, where 1 is the maximum; inactive means score below 0.9.

Read-out in this experiment: Alpha-fetoprotein (AFP) gene, AFP (gene 174)
As to the kind of experiment: LTEA_HepaRG_AFP: Life Technologies and Expression Analysis (LTEA) Assay for Alpha-fetoprotein (AFP) gene using HepaRG (AID 2283472).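 On AC50: AFP transcript by TaqMan qRT-PCR normalized to ACTB GAPDH and POLR2A.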 As to conditions: mRNA level, 48 h; actives raise or lower the signal. On the procedure: It is a marker of Undifferentiated hepatocyte.Data from the assay component LTEA_HepaRG_AFP was analyzed into 1 endpoint. This assay endpoint, LTEA_HepaRG_AFP, was analyzed with bidirectional fitting relative to DMSO as the negative control and baseline of activity. Using a type of inducible reporter, measures of mRNA induction for gain or loss-of-signal activity can be used to understand regulation of transcription factor activity. To generalize the intended target to other relatable targets, this assay endpoint is annotated to the background measurement intended target family, where the subfamily is assay control.
A total of 1060 chemcials from the ToxCast library were tested in eight-point concentration-response experiments. Cell culture and cytotoxicity assays were conducted at Thermo Fisher Scientific's Custom Services facility (Madison, WI). A single lot of human HepaRG cells (Thermo Fisher Scientific, Frederick, MD) was used for the cell culture experiments. 96-well format collagen type I coated plates of human HepaRG cells were prepared using established methods. Briefly, cryopreserved HepaRG cells were thawed, plated at a density of approximately 100,000 cells/well in HepaRG Thaw, Plate, and General Purpose media (HPRG770, Thermo Fisher Scientific), and incubated for 48 hours. 0.5% DMSO was selected as vehicle control to balance the requisite need of DMSO in HepaRG cultures to maintain differentiation (for example, baseline metabolism, proportions of hepatocytes vs. cholangiocytes), while enabling further hepatic receptor pathway activation (for example, PXR and CAR) in response to chemical exposure. 48 hours after plating, the culture medium was replaced with HepaRG Serum-Free Incudtion Media. Cells were exposed to each test chemical in duplicate and maintained in CO2 incubators for another 48 hours. Chemical plates were thawed to room temperature and 200x concentrations of treatment groups were prepared. 8-point conentration-reponse curves were made with the highest exposure at 100 uM, followed by half-log dilutions, all in 0.5% DMSO. Each test plate contained variouse controls, induction positive controls (1mM phenobarbital), cytotoxicity positive controls ([…] aflatoxin B1), vehicle controls (0.5% DMSO), and total lysis controls (0.5% DMSO). Cell morphology images were taken using an Essen IncuCyte FLR automated microscope, with six 96-well plates imaged in about 24 minutes. Images were captured and exported and JPEG files. Spent culture media was transfered to black-well plates for the LDH assay, and remaining media was sorted at -80 C for later use. Cells were treated with RLT buffer and frozen until shipped for gene expression analysis. Total RNA was isolated from the cell suspension in 75 uL of Buffer RLT (Qiagen, Germantown, MD 20874) by Quintiles/Expression Analysis (Durham, NC) using a custom isolation procedure. Total RNA from each plate well was transferred to a preamplification plate. Fluidigm's 96.96 Dynamic ArrayTM (Fluidigm, Amsterdam, the Netherlands) technology was used for gene expression analyses by quantitative reverse transcription polymerase chain reaction (qRT-PCR, performed by Quintiles/Expression Analysis, Durham, NC)89. Standard TaqManTM Assays (Applied Biosystems/ThermoFisher Scientific, Foster City, CA) were used to assess the expression of 93 genes selected based on their selectivity and sensitivity to important hepatic receptors known to be modulated by environmental chemicals; importance in human hepatocyte functionality; and hepatotoxicity. Three "housekeeping" endogenous control genes were also included and used for normalization: actin beta (ACTB), Glyceraldehyde 3 phosphate dehydrogenase (GAPDH) and RNA Polymerase II Subunit A (POLR2A). qRT-PCR was conducted according to the manufacturer's protocol.
With `Cc1cccc(C)c1N`, the outcome was inactive.

For `Oc1c(Cl)c(Cl)c(Cl)c(Cl)c1Cl`, the AC50 was 3.19 µM (active).

On to `CC(C)C(=O)OCC(C)(C)C(OC(=O)C(C)C)C(C)C` (stereo not given), for which the molecule was called inactive.

For the molecule `Oc1ccc(Cl)cc1Cl`, the result was inactive.

In the case of `Cc1cc(-c2ccc(N)c(C)c2)ccc1N`, the AC50 was 34 µM (active).

In the case of `O=C(O)C(F)(F)C(F)(F)C(F)(F)C(F)(F)C(F)(F)F`, the molecule was called inactive.

With `Nn1cnnc1`, the molecule was called inactive.

In the case of `Clc1ccc(C(c2ccccc2Cl)C(Cl)(Cl)Cl)cc1` (stereo not given), the AC50 was 36.3 µM (active).

As for `COS(=O)(=O)OC`, the molecule was called inactive.

For the molecule `Cc1cc(O)ccc1Cl`, the call was inactive.

Take `CN(C)CCO`: the call was inactive.

For the molecule `Cc1cc2c3c(c1)C(c1ccccc1)=N[C@@H](NC(=O)c1ccncc1)C(=O)N3CC2`, the AC50 was 50 µM (active).

With `CCCCCCCCCc1ccc(O)cc1`, the molecule was called inactive.

For the molecule `CC#Cc1cc(C)nc(Nc2ccccc2)n1`, the AC50 was 26.4 µM (active).

`O=C(NC(=O)c1c(F)cccc1F)Nc1cc(Cl)c(OC(F)(F)C(F)F)c(Cl)c1`: the molecule was called inactive.

As for `CC(C)(c1ccccc1)c1ccc(O)cc1`, the AC50 is 77.8 µM (active).

Consider `C[C@]12CCC(=O)C=C1CC[C@@H]1[C@@H]2CC[C@]2(C)C(=O)CC[C@@H]12`, for which the AC50 was 50 µM (active).

Consider `CN(C)c1nc(=O)n(C2CCCCC2)c(=O)n1C`, for which the molecule was called inactive.

With `CCCCCCCCOC(=O)c1ccccc1C(=O)OCCCCCCCC`, the outcome was inactive.

For `Oc1ccc(C(c2ccc(O)cc2)(C(F)(F)F)C(F)(F)F)cc1`, the outcome was inactive.

With `N#Cc1ccc(N(CC(N)=O)CC(F)(F)F)cc1C(F)(F)F`, the outcome was inactive.

For `CCC(=O)O[C@H]1CC[C@H]2[C@@H]3CCC4=CC(=O)CC[C@]4(C)[C@H]3CC[C@]12C`, the molecule was called inactive.

With `ClC1=C(Cl)[C@]2(Cl)[C@@H]3[C@@H](Cl)[C@H]4O[C@H]4[C@@H]3C1(Cl)C2(Cl)Cl`, the AC50 was 21.9 µM (active).

On to `O=NN(c1ccccc1)c1ccccc1`, for which the result was inactive.

As to `Cc1ccccc1[N+](=O)[O-]`, the call was inactive.

Take `ClC1=C(Cl)[C@]2(Cl)[C@@H]3[C@@H]4C[C@@H]([C@H]5O[C@@H]45)[C@@H]3[C@@]1(Cl)C2(Cl)Cl`: the AC50 was 0.0145 µM (active).

For the molecule `CO/C=C(/C(=O)OC)c1ccccc1COc1cccc(C(F)(F)F)n1`, the AC50 was 4.93 µM (active).

Turning to `Nc1ccc(-c2ccc(N)cc2)cc1`, the result was inactive.

With `CCNc1nc(NC(C)C)nc(SC)n1`, the concentration at half-maximal activity (AC50) was 50 µM (active).

Take `O=C(O)C(F)(F)C(F)(F)C(F)(F)C(F)(F)C(F)(F)C(F)(F)C(F)(F)C(F)(F)C(F)(F)F`: the AC50 was 23 µM (active).

For the molecule `C[C@]12CCC(=O)C=C1CC[C@@H]1[C@@H]2CC[C@@]2(C)[C@H]1CC[C@]2(C)O`, the AC50 was 63.6 µM (active).

Take `C1CC2OC2CC1C1CO1` (stereo not given): the outcome was inactive.

As for `CCC(C)(c1ccc(O)cc1)c1ccc(O)cc1`, the AC50 was 50 µM (active).

As for `CCOP(=S)(OCC)SCSC(C)(C)C`, the AC50 was 29.5 µM (active).

Consider `CCC(C)c1cc([N+](=O)[O-])cc([N+](=O)[O-])c1O` (stereo not given), for which the AC50 was 2.35 µM (active).

Take `O=S(=O)(O)C(F)(F)C(F)(F)C(F)(F)C(F)(F)F`: the outcome was inactive.

For the molecule `c1cc2ccc3cccc4ccc(c1)c2c34`, the result was inactive.

As for `O=C(N[C@H]1CN2CCC1CC2)c1cc2ccoc2cn1`, the molecule was classed as inactive.

For `Cc1ccc(O)c(C)c1`, the molecule was called inactive.

`CCCCCCOC(=O)c1ccccc1C(=O)OCCCCCC`: the molecule was classed as inactive.
